40 sequences from the supplement of paper PMC6555819 can be followed below.

The first test concerns PXR homodimer (NR concentration 270 nM). Description: PBM binding z-score (relative to random genomic background probes); higher = stronger binding; sequences stand for … in GC…GCGATTGACAGCGTAGAATGAAGG
The method in brief:
(§1)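 Scanned fluorescence from custom Agilent 4×180K protein-binding microarrays was regression-normalized. Binding z-scores use random background probes as reference. Ligand-free nuclear receptor dimers were incubated on the arrays for 1 h and detected with antibodies against each partner (one per run).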
Take AGAATGAGGTTAAGTTCAGGGAAACAGAATACAT: the PBM binding z-score amounted to 1.91.
The same measure, in the same setting: the result for CCTACTGGACCAAGGTCATTGATCAGTCAAAGCA reads 1.96; that for ATCTCTAGGTTAAGATAGTTCAGTGAATGCAAAT, 0.756; that for CAAACTAGTTCAAGAGGTCAAAGTCCGCTTCCCG, 5.56.
The same measure, in the same setting: the result for CCTACTGGGCCATTCAGAGGTCAATGATCATATG reads 0.827; that for AGAATGGGGTTACCAAAGATCAGGGAAACGCTTG, 0.0687.
ATCGAAAGGTCCAAGGTGAGTATACCCACCCGAA displayed a PBM binding z-score of -0.107.
For the sequence ACTCGGATGACAAAGGTCAGAGCTACGCCAGTGA, the PBM binding z-score came out at 0.135.
On the same count and under the same terms, the figure for AGTCAAAGTTCATCTAGGTAACATAAGATATGCT is 6.9.
Same read-out and setting: the figure for CCTAGTTGGTCAAGGTCACACCCGCTATAGGTAC is 2.06; for TCTAGTTGGTCACGGAGGTCACAAACGACGGGTA it is 1.25.
Sequence AGAATGAGGTTAAACGTAGATCAGGGAAGAAAGT displayed a PBM binding z-score of 0.319.
ACTTACGGCTCAACGAGGTTATAGCACGCGTATA: the PBM binding z-score was found to be 0.358.
AATACAGGGTGACTAGGCCAGAGTAGGTACGAAT registered a PBM binding z-score of 0.336.
The same measure, in the same setting: the figure for GCTGCTAGTTCAACTGATGGTCAGCTAAAGCTCG is -0.4; for TAGCCTAGGTCATTCAGGGGCCAGCATAGAAAGC it is -0.172; for TTGCCTAGGTCATTGGGCCAGTATAGTACGCATC it is -0.193.
AGAATGAGATTACCAAAGATCAGGGAAACGCTTG displayed a PBM binding z-score of -0.0511.
The same measure, in the same setting: the figure for ATCGAAAGGTCGACCAGGTGAGTATACACCGTTT is 0.258; for CCTTACGGGTTACTCCAGGTTATAGCATCGGAGT it is 0.558; for TCTGCTAGGTCAACGTTGGTCAGCTAATCTGCTA it is -0.62.
Still for that read-out and setting: the result for ATATGTAGGATAGCTGGGGTCATTCAGACTAGGC reads 2.24; that for CCTAGCAGGCCAATCTAGGTCACTCAAGGCTTGA, -0.261.
The same measure, in the same setting: the figure for CAAACTAGGTCACAGTGGTCAAAGTCCGTGCGTA is -0.0834.
CAAACTAGGTCACTAAAGGTCAAAGTCGAATGAC had a PBM binding z-score of 2.87.
Turning to GCTTACGGGTCCAAGGTTATAGCATGAATAGAAT, the PBM binding z-score was 0.331.
The same measure, in the same setting: the figure for ATATGTAGGTTATCGGGTCATACAGTTTGCGCAT is 2.74; for TACCCTAGGTCATTCAGGGGCCAGTATAGAAAGC it is 0.936; for TCTTGTAGATCAACAGGAGGTTAATAAAGATCGA it is -0.162.
For the sequence TCTAGTTGGTCTAAGGTCACACACTCGAAATGCG, the PBM binding z-score was 2.22.
On to TAGCCTAGGTCATGGGCCAGTGTACCACGCGAAC, for which the PBM binding z-score was -0.511.
The same measure, in the same setting: the figure for CCTACGGGGCCACGAAAGGTCATTGATTCAGTGA is 2.54; for TCTTGTAGATCGATAGAGGTTAAGAAAGTGCGCT it is 0.241; for AGAATGAGGTTACCAAAGGTCAGGGAAACGCTTG it is 1.49.
On the same count and under the same terms, the figure for CCGAGTTGGTCAAGGTCACACACGCTATAGGTAC is 5.4; for ACTTACGGGTCTACGAGGTTATAGCACGCGTATA it is 0.544.
Still for that read-out and setting: the result for AGTCAAAGTTCAGGACGACGTAACGTAAAGCACG reads 0.785; that for CGTCCAAGGTCAGCGGGTCAGTGAAAGCGACGTG, 1.09.
For the sequence ATATGTAGGTTAGCTGGGGTCCTTCAGACTAGGC, the PBM binding z-score amounted to 0.206.
The same measure, in the same setting: the result for GATATAGGGTCAGCTAGAGGCCAGAGTATGGAAA reads 0.376.

Another test relates to RARa:RXR (NR concentration 270 nM, RXRa partner concentration 90 nM). Described as above. The method in brief:
as §1
As to AGAATGAGGTTAAGTTCAGGGAAACAGAATACAT, the PBM binding z-score was 3.03.
The same measure, in the same setting: the result for CCTACTGGACCAAGGTCATTGATCAGTCAAAGCA reads 3.91; that for ATCTCTAGGTTAAGATAGTTCAGTGAATGCAAAT, 1.53; that for CAAACTAGTTCAAGAGGTCAAAGTCCGCTTCCCG, 6.53.
On the same count and under the same terms, the result for CCTACTGGGCCATTCAGAGGTCAATGATCATATG reads 3.93; that for AGAATGGGGTTACCAAAGATCAGGGAAACGCTTG, 3.76.
Still for that read-out and setting: the figure for ATCGAAAGGTCCAAGGTGAGTATACCCACCCGAA is 0.511.
The sequence ACTCGGATGACAAAGGTCAGAGCTACGCCAGTGA gave a PBM binding z-score of 4.51.
Turning to AGTCAAAGTTCATCTAGGTAACATAAGATATGCT, the PBM binding z-score amounted to 4.2.
As to CCTAGTTGGTCAAGGTCACACCCGCTATAGGTAC, the PBM binding z-score is 4.02.
For TCTAGTTGGTCACGGAGGTCACAAACGACGGGTA, the PBM binding z-score amounted to 4.32.
AGAATGAGGTTAAACGTAGATCAGGGAAGAAAGT registered a PBM binding z-score of 2.69.
On the same count and under the same terms, the result for ACTTACGGCTCAACGAGGTTATAGCACGCGTATA reads 0.812; that for AATACAGGGTGACTAGGCCAGAGTAGGTACGAAT, 0.341; that for GCTGCTAGTTCAACTGATGGTCAGCTAAAGCTCG, 0.418.
Sequence TAGCCTAGGTCATTCAGGGGCCAGCATAGAAAGC yielded a PBM binding z-score of 3.95.
Still for that read-out and setting: the figure for TTGCCTAGGTCATTGGGCCAGTATAGTACGCATC is 2.13; for AGAATGAGATTACCAAAGATCAGGGAAACGCTTG it is -0.182; for ATCGAAAGGTCGACCAGGTGAGTATACACCGTTT it is 3.62.
The same measure, in the same setting: the result for CCTTACGGGTTACTCCAGGTTATAGCATCGGAGT reads 1.68; that for TCTGCTAGGTCAACGTTGGTCAGCTAATCTGCTA, 2.22.
Same read-out and setting: the result for ATATGTAGGATAGCTGGGGTCATTCAGACTAGGC reads 5.49; that for CCTAGCAGGCCAATCTAGGTCACTCAAGGCTTGA, 1.37.
In the case of CAAACTAGGTCACAGTGGTCAAAGTCCGTGCGTA, the PBM binding z-score was found to be 2.51.
The same measure, in the same setting: the result for CAAACTAGGTCACTAAAGGTCAAAGTCGAATGAC reads 7.45.
Still for that read-out and setting: the result for GCTTACGGGTCCAAGGTTATAGCATGAATAGAAT reads 1.06; that for ATATGTAGGTTATCGGGTCATACAGTTTGCGCAT, 4; that for TACCCTAGGTCATTCAGGGGCCAGTATAGAAAGC, 3.65.
Still for that read-out and setting: the figure for TCTTGTAGATCAACAGGAGGTTAATAAAGATCGA is 1.23.
TCTAGTTGGTCTAAGGTCACACACTCGAAATGCG returned a PBM binding z-score of 5.04.
On the same count and under the same terms, the figure for TAGCCTAGGTCATGGGCCAGTGTACCACGCGAAC is 2.86; for CCTACGGGGCCACGAAAGGTCATTGATTCAGTGA it is 5.88; for TCTTGTAGATCGATAGAGGTTAAGAAAGTGCGCT it is 1.23.
On the same count and under the same terms, the result for AGAATGAGGTTACCAAAGGTCAGGGAAACGCTTG reads 6.53; that for CCGAGTTGGTCAAGGTCACACACGCTATAGGTAC, 4.96; that for ACTTACGGGTCTACGAGGTTATAGCACGCGTATA, 1.28.
In the case of AGTCAAAGTTCAGGACGACGTAACGTAAAGCACG, the PBM binding z-score amounted to 1.86.
CGTCCAAGGTCAGCGGGTCAGTGAAAGCGACGTG showed a PBM binding z-score of 5.13.
The same measure, in the same setting: the figure for ATATGTAGGTTAGCTGGGGTCCTTCAGACTAGGC is 2.3.
On the same count and under the same terms, the result for GATATAGGGTCAGCTAGAGGCCAGAGTATGGAAA reads 4.57.
